Laboratory results taken from PubChem BioAssay (NCI).
About 83,000 compounds went through this panel and 20% of them were active in at least one assay; those are over-represented in the sample as a whole.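 The test compound was applied at a single concentration to cells in 96-well plates for 48 hours, and percent growth was recorded.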 The source made the active and inactive calls.

Each compound was assayed on SK-MEL-5 melanoma (assay: NCI-60 one-dose screen, 48 h (100 = growth as untreated, 0 = no growth, -100 = all killed)). Conditions: 10 µM unless noted.
Method: Growth inhibition of the SK-MEL-5 human tumor cell line is measured as a screen for anti-cancer activity. Cells are grown in 96 well plates and exposed to the test compound for 48 hours. Compounds are tested at a single concentration, which is 10^-5 M for most compounds. The reported endpoint is percent growth (GI% or GIPRCNT), where numbers from 0 - 100% represent growth inhibition, and numbers from -100% - 0 represent cell death. For example, a value of 40 represents 60% growth inhibition. A value of 0 means no net growth occurred over the course of the experiment. A value of -40 indicates 40% of cells at the beginning of the experiment died by the end of the experiment. A value of -100 means all cells are dead at the end of the experiment.
NCI-60 Human Tumor Cell Lines Screen was performed using the standard one-dose NCI protocol, which is described in more detail at https://dtp.cancer.gov/discovery_development/nci-60/default.htm.
Compounds with GIPRCNT values below 10 were considered active. Activity score was based on GIPRCNT using the following formula: […]
Score is 0 for GIPRCNT values of 100 or above, 50 for GIPRCNT values of 0, and 100 for GIPRCNT values of -100.

| Compound | growth |
| --- | --- |
| Cc1ccccc1-n1nnc(C(=O)Nc2nc(-c3ccccc3)c(-c3ccccc3)s2)c1C | 80.5% [50 µM] (inactive) |
| COc1ccc(NS(=O)(=O)c2ccc(-c3cnc(C4CC4)o3)cc2)cc1 | 51.3% (inactive) |
| Clc1ccc2c(c1)C[C@H]1C[C@@H](c3cccs3)N2O1 | 99.5% (inactive) |
| OC[C@@H](O)[C@@H](O)CO | 104% (inactive) |
| O=C(COc1cccc(/C=C2\COc3ccccc3C2=O)c1)c1ccccc1 | 47.7% (inactive) |
| N#Cc1c(O)c2c(c(O)c1C#N)C(=O)c1ccccc1C2=O | -73.1% (active) |
| Nc1nc(N)c(C=Nc2ccc(Br)cc2)c(Nc2ccc(Br)cc2)n1 | 108% (inactive) |
| O=C(N/N=C(\CS(=O)(=O)c1ccccc1)c1cc2ccccc2oc1=O)c1ccccc1 | 105% (inactive) |
| Cc1ccc(N(CSc2ccc(Cl)cc2)CSc2ccc(Cl)cc2)cc1 | 65.5% (inactive) |
| CC(=O)Nc1ccc(S(=O)(=O)N/N=C\c2ccc(Cl)c(Cl)c2)cc1 | 104% (inactive) |
| COc1cc(CNCCCN2C(=O)c3ccc4c5c(ccc(c35)C2=O)C(=O)N(CCCNCc2cc(OC)c(OC)c(OC)c2)C4=O)cc(OC)c1OC | -99.7% (active) |
| COc1ccccc1-n1c(SCc2cc(OC)c(OC)c(OC)c2)nc2ccc(Cl)cc2c1=O | 27.7% (inactive) |
| COc1cccc(Nc2nc(NCCO)c3ccccc3n2)c1 | 78.2% (inactive) |
| O=C1/C(=C/c2ccc(Cl)cc2)N=C(c2ccccc2)N1CCc1cccs1 | 84.7% (inactive) |
| Cc1cc[n+](CCc2ccccc2)cc1 | 92.7% (inactive) |
| O=C(N/N=C/c1ccc(OC(F)F)c(OC2CCCC2)c1)c1cnn2c1NC(c1ccccc1)C2 (stereo not given) | 70.9% (inactive) |
| N#Cc1c(-c2cccc(F)c2)cc(-c2ccc(Br)s2)[nH]c1=O | 68.8% (inactive) |
| CCCCC(=O)N/N=C/c1cc(I)cc(I)c1O | 78.9% (inactive) |
| COc1ccc(C2CC(c3cc(OC)c(OC)c(OC)c3)=NN2c2ccc(S(N)(=O)=O)cc2)cc1 (stereo not given) | 58.2% (inactive) |
| O=C1C=CC(=O)N1CCCCCCCCCCN1C(=O)C=CC1=O | 95.8% (inactive) |

| Compound | growth |
| --- | --- |
| O=C1C(Br)=C(c2ccccc2)C(=O)C(Br)=C1c1ccccc1 | 98.5% (inactive) |
| COc1ccc(/C=N\N2CCOCC2)cc1OC1CCCC1 | 99.3% (inactive) |
| O=C(NCc1ccc(F)cc1)C1CN(c2ccc(Cl)cc2)N(c2ccc(Cl)cc2)C1=O (stereo not given) | 52.9% (inactive) |
| CCCCCn1c(=N)n(CC(O)COc2cccc(C)c2)c2ccccc21 (stereo not given) | -73.3% (active) |
| O=C1NC(=O)C(CSc2ccccc2)(c2ccccc2)N1 (stereo not given) | 92.6% (inactive) |
| O=C(CCc1nnc2sc(-c3ccccc3)nn12)c1nc2ccccc2[nH]1 | 92.4% (inactive) |
| CCN(CC)c1ccc2c(c1)OS(=O)(=O)N=C2 | 99.5% (inactive) |
| O=c1oc2ccccc2cc1-c1csc(N/N=C/c2cc3ccccc3nc2Cl)n1 | 98.4% (inactive) |
| CCOc1ccc(-c2cnnn2-c2nonc2-n2cccc2)cc1 | 24.7% (inactive) |
| CCCCCCCC/C=C\CCCCCCCCOc1cccc(CC(=O)NCC[N+]2(C)CCCC2)c1 | 94.1% (inactive) |
| COc1ccc(-c2c3c(N)c4c(nc3nc3c2c(C)nn3-c2ccccc2)CCCC4)cc1 | 90.9% (inactive) |
| COc1cc(/C=C/C(=O)C(=Cc2ccc(F)c(F)c2)C(=O)/C=C/c2ccc(O)c(OC)c2)ccc1O | 40.9% (inactive) |
| COc1cccc(C2C3=C(COC3=O)N(CCO)c3cc4c(cc32)CCC4)c1 (stereo not given) | -16.2% (active) |
| CSC1=CC(=O)c2ccccc2C1=O | 89.4% (inactive) |
| c1ccc(-c2n(Cc3ccc4ccccc4n3)c3ccccc3[n+]2Cc2ccc3ccccc3n2)cc1 | -95.9% (active) |
| Oc1cccc(Nc2nc(-c3ccccn3)cs2)c1 | 91.1% (inactive) |
| COc1ccc(-c2nc3sc(C)cn3c2/C=C/C(=O)c2cc(OC)c(OC)c(OC)c2)cc1 | 4.08% (active) |
| CCCCC(CCCC)(S(=O)(=O)CC)S(=O)(=O)CC | 98% (inactive) |
| Cc1c(C(=O)Nc2nc(-c3ccccc3)cs2)nnn1-c1cccc2ccccc12 | -2.94% [50 µM] (active) |
| COc1nc2c(cc1S(=O)(=O)c1ccccc1)CCc1c-2cnn1-c1cccc(Cl)c1 | 88% (inactive) |
